Shown are actives, neighbours in structure and some others; about 1.6% of the full set was active somewhere.
KCNQ2 enhance: potentiators of rat KCNQ2 potassium channel; 0.54% of 310,000 active; CHO-K1 KCNQ2, FluxOR thallium flux fluorescence; hits give high values; Potassium voltage-gated channel subfamily KQT member 2 (Rattus norvegicus), O88943; B-score at 10 µM;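 active = fluorescence ratio B-score at least 3 SD of library B-scores, with initial fluorescence B-score within 3 of them, cut at about 5.3 in these data; same plate scores as AID 2156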;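 also: B-score of peak minus minimum over baseline fluorescence ratio after K+ and Tl+ stimulus; positive B-score means potentiation of KCNQ2 with more thallium influx and brighter signal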
Target sequence (O88943 whole entry, looked up): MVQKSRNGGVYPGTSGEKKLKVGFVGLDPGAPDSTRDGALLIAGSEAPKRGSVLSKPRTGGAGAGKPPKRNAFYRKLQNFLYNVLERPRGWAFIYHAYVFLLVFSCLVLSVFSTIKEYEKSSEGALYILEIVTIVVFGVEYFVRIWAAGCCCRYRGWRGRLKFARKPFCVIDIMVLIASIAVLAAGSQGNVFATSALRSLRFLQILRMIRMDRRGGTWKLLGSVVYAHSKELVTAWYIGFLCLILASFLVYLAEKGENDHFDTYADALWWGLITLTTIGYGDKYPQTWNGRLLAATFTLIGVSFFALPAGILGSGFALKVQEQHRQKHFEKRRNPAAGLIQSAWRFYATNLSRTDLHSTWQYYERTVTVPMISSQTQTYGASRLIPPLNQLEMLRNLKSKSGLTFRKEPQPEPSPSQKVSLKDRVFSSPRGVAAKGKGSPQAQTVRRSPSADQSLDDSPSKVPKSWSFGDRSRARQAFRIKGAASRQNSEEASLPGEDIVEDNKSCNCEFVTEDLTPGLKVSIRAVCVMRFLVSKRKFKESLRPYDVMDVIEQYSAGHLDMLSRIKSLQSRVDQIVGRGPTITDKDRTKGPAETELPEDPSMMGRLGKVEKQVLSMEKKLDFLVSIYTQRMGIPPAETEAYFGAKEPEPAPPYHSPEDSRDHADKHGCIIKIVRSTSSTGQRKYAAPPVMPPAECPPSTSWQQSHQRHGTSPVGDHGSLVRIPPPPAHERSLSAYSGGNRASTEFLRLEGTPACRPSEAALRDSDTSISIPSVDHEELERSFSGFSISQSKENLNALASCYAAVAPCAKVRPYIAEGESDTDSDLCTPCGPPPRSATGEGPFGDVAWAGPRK
KCNQ2 block: rat KCNQ2 potassium channel inhibitors, primary screen, cell-based, CHO-K1, FluxOR thallium flux, B-score; Potassium voltage-gated channel subfamily KQT member 2 (Rattus norvegicus), O88943; 20 min; hits give low values; B-score at 10 µM; 1.1% of 310,000 active; AID 2156, 2009;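 active = fluorescence ratio B-score at most minus 3 library SDs, with starting brightness B-score within 2 library SDs, cut at about -5.5 in these data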
Active calls of the source: *; i = inactive; · = no result shown.

SMILES	KCNQ2 enhance	KCNQ2 block
Cc1noc(C)c1CSc1nc2ccccc2c(=O)n1-c1ccccc1	-7.06	-7.06*
CCOC(=O)/C(=C\c1ccccc1)C(=O)c1cc(C(C)=O)c(Nc2ccccc2)s1	-8.12	-8.12*
CC(C)N1CCN(Cc2ccc(OC3CCCC3)cc2)CC1CCO (configuration not stated)	·	i
O=C(O)c1cccc(S(=O)(=O)NCCC(c2ccccc2)c2ccccc2)c1	·	i
CC(=O)c1cccc(NC(=O)C2CCN(S(=O)(=O)c3ccc(F)cc3)CC2)c1	·	i
CN1CCN(CC(=O)Nc2c(C(=O)C3CC3)oc3ccccc23)CC1	0.93	i
CCOC(=O)CN(C(=O)CSc1nnc(C)n1-c1ccccc1)c1ccccc1	0.98	i
Cc1ccc(NC(=O)c2c3c(nc4ccccc24)CCC3)cc1	·	i
CC(C)[C@H](NC(=O)NCc1ccc(Cl)cc1)C(=O)O	0.09	i
COc1ccc(C(=O)CCS(=O)(=O)c2ccc(C)cc2)cc1	-6.39	-6.39*
O=c1cc(N2CCCCC2)c(-c2ccccc2)nn1Cc1ccc(Cl)cc1Cl	-7.68	-7.68*
CCN(CC)c1ccc(/C=N/N2CCN(Cc3ccc(C)cc3)CC2)c(O)c1	-6.2	-6.2*
CC(=O)Nc1ccc(NC(=O)CSc2ncc(C(=O)Nc3ccc(F)cc3)c(=O)n2C)cc1	·	i
Cc1ccccc1N/C(SCc1ccc(Cl)cc1)=C(/C#N)C(=O)NCc1ccco1	-6.96	-6.96*
CCCCNC(=O)COC(=O)c1ccc(C)c(NC(=O)c2ccco2)c1	0.33	i
CCc1ccc(S(=O)(=O)/N=C2\C=C(Nc3ccc(C(=O)O)cc3)C(=O)c3ccccc32)cc1	3.14	i
CCOC(=O)c1c(-c2ccc(C)o2)csc1NC(=O)CN1CCOCC1	·	i
NC(=O)CSc1nnc(-c2ccncc2)o1	·	i
COc1ccc(-c2c(C#Cc3ccsc3)c3ccccc3n2C)cc1	0.6	i
CC1=C(C(=O)OCC2CCCCC2)C(c2ccc(O)cc2)NC(=O)N1 (configuration not stated)	1.68	i
CCN(C(=O)/C=C/c1ccccc1)C1CCCCC1	-5.8	-5.8*
CC(CCc1ccccc1)NC(=S)NC1CCCCC1 (configuration not stated)	·	i
CC(c1ccco1)N(C(=O)C12CC3(C)CC(C)(CC(C)(C3)C1)C2)c1ccccn1 (configuration not stated)	-6.27	-6.27*
NC(=O)CCC(NC(=S)Nc1ccccc1)C(=O)O (configuration not stated)	0.31	i
CN(C)CCNC(C(=O)Nc1cc(Cl)cc(Cl)c1)c1ccccc1 (configuration not stated)	·	i
SMILES	KCNQ2 enhance	KCNQ2 block
CCOC(=O)C1=C(c2ccccc2)N(C)C(=O)NC1c1ccc(OC(F)F)c(OC)c1 (configuration not stated)	-5.56	-5.56*
Cc1ccc2cc(CN(Cc3cccs3)C(=O)c3ccco3)c3nnnn3c2c1C	-6.03	-6.03*
CC1CN(c2nc3ccccc3nc2C(C#N)C(=O)NCc2ccc3c(c2)OCO3)CC(C)O1 (configuration not stated)	-5.63	-5.63*
COC(=O)C(CC(=O)c1ccc(Br)cc1)n1nc(C)cc1C (configuration not stated)	0.49	i
Cc1cc(C)c2cc(C(c3nnnn3C3CCCC3)N3CCOCC3)c(=O)[nH]c2c1 (configuration not stated)	-6.05	-6.05*
COC(=O)c1nn(-c2ccccc2)c(=O)cc1Sc1ccc(Cl)cc1	·	i
COc1cc(C(=O)NCC(C)C)cc(OC)c1OC	0.02	i
CCc1ccc(N(C(=O)c2csnn2)C(C(=O)NCc2ccccc2)c2ccco2)cc1 (configuration not stated)	·	i
COc1cc(NC(=O)C2CC(c3c(F)cccc3Cl)=NO2)c(OC)cc1Cl (configuration not stated)	·	i
CSc1nc2ccc3nc(NC(=O)c4ccc(C)cc4)sc3c2s1	0.66	i
COc1ccc(-c2csc(/C(C#N)=C\c3ccc(OC)c([N+](=O)[O-])c3)n2)cc1	·	i
CNc1ccc(C(O)(C(F)(F)F)C(F)(F)F)cc1C(O)(C(F)(F)F)C(F)(F)F	·	i
Cc1nn(Cc2ccccc2)c(Cl)c1C(=O)OCc1nnc(-c2ccc(Cl)cc2)o1	-6.09	-6.09*
Nc1ccc(-c2cnc(-c3ccc(N)cc3)nc2)cc1	·	i
O=[N+]([O-])c1ccc(N2CCN(CCO)CC2)cc1Sc1ccccn1	1.08	i
O=c1cc(N2CCCCC2)c(-c2ccccc2)nn1Cc1ccccc1Cl	·	i
CCOC(=O)CSc1c(-c2ccc(Cl)cc2)[nH]c2ccccc12	·	i
CC(=O)Nc1cccc(NC(=O)CCCC2CCCCC2)c1	1.89	i
O=C1CC(c2ccccc2)=Nc2ccccc2N1Cc1ccccc1	-6.15	-6.15*
O=C(CN(CC1CCCO1)S(=O)(=O)c1ccc(S(=O)(=O)NC2CC2)cc1)Nc1ccccc1 (configuration not stated)	·	i
CC12CCC(=O)N1C(C(=O)Nc1ccc(Cl)c(S(=O)(=O)N3CCCCC3)c1)CS2 (configuration not stated)	-6.08	-6.08*
O=C(N/N=C/c1ccccn1)c1cc(-c2ccc(Cl)cc2)nc2ccccc12	9.58*	i
CCCCCCCCCCCC1=C(O)C(=O)C=C(O)C1=O	0.01	i
c1ccc(-c2ccc3c(c2)c2c4n3CCN=C4CCC2)cc1	-7.54	-7.54*
CC12CC3(C)CC(C)(C1)CC(NC(=O)N1CCCC1)(C2)C3	0.43	i
SMILES	KCNQ2 enhance	KCNQ2 block
Cc1c(N=Cc2cc(Br)cc(Br)c2O)cccc1C(=O)O	9.51*	i
CCOc1ccc(-c2nc(C#N)c(N3CCN(Cc4ccccc4)CC3)o2)cc1	-6.16	-6.16*
CCCCc1ccc(NS(=O)(=O)c2cccs2)cc1	-5.9	-5.9*
N/C(=N\OC(=O)Nc1cccc(C(F)(F)F)c1)c1ccno1	·	i
Cc1c(CCOC(=O)C23CC4CC(CC(C)(C4)C2)C3)sc[n+]1CC(=O)c1ccccc1	-6.51	-6.51*
C[C@H](CCC(=O)NCC(=O)O)[C@H]1CC[C@H]2C3[C@H](O)C[C@@H]4C[C@H](O)CC[C@]4(C)[C@H]3C[C@H](O)[C@]12C (some centres not stated)	·	i
CC(C)(C)OC(=O)N1CCC[C@H]1c1nnc(SCc2c(Cl)cccc2Cl)o1	·	i
O=C(NC(=S)Nc1ccccn1)c1cc(-c2ccccc2)nc2ccccc12	1.68	i
CCCCN(C)CCNC(=O)C(=O)c1c(C)[nH]c2ccccc12	1.93	i
C(=C1/CCCC2=C1Nc1ncnn1C2c1ccccc1)/c1ccccc1 (configuration not stated)	-6.52	-6.52*
O=C(Nc1ccc(NC(=O)c2cccs2)cn1)c1ccccc1	·	i
COC(=O)Cc1ccc(N(Cc2ccccc2F)S(=O)(=O)c2ccc(C)cc2)cc1	-6.62	-6.62*
CCOc1ccc(NS(=O)(=O)c2ccc3c(c2)n(C)c(=O)n3C)cc1	0.01	i
COc1cc(C(=S)N2CCOCC2)ccc1OS(=O)(=O)c1ccccc1[N+](=O)[O-]	1.39	i
CC1CCN(C(=O)c2ccc(S(=O)(=O)N3CCOCC3)cc2)CC1	0.84	i
CCOc1cc(N2CCOCC2)c(OCC)cc1NC(=O)COC(=O)c1ccccc1C	0.04	i
CCCCC(c1nnnn1Cc1ccco1)N1CCN(c2nc3ccccc3s2)CC1 (configuration not stated)	·	i
CCOCCCn1c(C)nc2c(c1=O)c1nc3ccccc3nc1n2CCC1=CCCCC1	-5.75	-5.75*
Cc1cccc(NC(=O)c2ccc3c(c2)C(=O)N(c2ccccn2)C3=O)c1C	·	i
O=C(OCC(=O)c1c[nH]c2ccccc12)c1cccc(S(=O)(=O)N2CCCCCC2)c1	8.85*	i
O=C(/C=C/c1ccc(F)cc1)Nc1cc(S(=O)(=O)N2CCOCC2)ccc1N1CCCC1	·	i
Cc1cccc(NCc2cccc3ccccc23)n1	-5.9	-5.9*

Screening data as filed in PubChem BioAssay.
